This note sets out measurements from PubChem BioAssay AID1745848 (National Center for Advancing Translational Sciences (NCATS), 2022).

Out of some 2,100 compounds screened, about 940 (45%) were called active. Another 48% or so got no clear call; they are omitted. Calls follow the shape of the dose curve; as a rule, active = well fitted inhibition curve with a large enough effect; inconclusive = small, poorly fitted or top-dose-only effect; inactive = no such curve, though single readings can be large or run the other way. The set was probably picked from earlier hits. Some of the results follow.
Potency is read from the fitted curve at half-maximal effect.

The experiment in a line: Confirmatory qHTS for Inhibitors of ATXN expression. Also: nearly all actives have a fitted effect of over 65% in size. The following applies: ATXN2-luciferase reporter cells, luminescence, 24 h; series mostly up to 11.5 µM. The procedure, abridged: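 Cells carrying ATXN2-luciferase reporter exposed 24 h at 37 C to compound. Viability then read by CellTiter-Fluor (25 uM GF-AFC, 30 min), followed by SteadyGlo luminescence; medium-only wells set 100% inhibition.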
Background: qHTS replaces the single test concentration by a dilution series.
`CCOc1ccc2[nH]c3c(NCCc4ccc(OC)c(OC)c4)ncnc3c2c1`: the Potency is 15.8 µM (active). On to `COc1ccc(O)c(/C=N/NC(=O)CCC(=O)Nc2cccc(C)c2)c1`, for which the Potency is 14.1 µM (active). With `CC(C)(CC(=O)N1CCN(c2ccc(Cl)cc2)CC1)CC1=NS(=O)(=O)c2ccccc2N1` the figure was 2.51 µM (active); with `CSc1ncnc2c1ncn2CC(=O)C1CCC2C3CCC4=CC(=O)CCC4(C)C3CCC12C` (stereo unspecified), 11.2 µM (active). With `COc1cc(C(=O)NC(=S)NNC(=O)c2cnccn2)cc(OC)c1OC` the figure was 12.6 µM (active). `COc1cccc(C2CC(c3c(-c4ccccc4)c4cc(Cl)ccc4[nH]c3=O)=NN2S(C)(=O)=O)c1OC` (stereo unspecified): the Potency is 2.82 µM (active). With `C(=N\NC(=Nc1ccccc1)c1ccccn1)/c1ccccn1` the entry was “inactive”; with `Cc1cc(C)c2nc(N(CCCN(C)C)C(=O)c3ccc4c(c3)OCCO4)sc2c1`, 28.2 µM (active).

Regarding `CC(=O)Nc1ccc(Nc2c3ccccc3nc3ccccc23)cc1`, the Potency was 3.55 µM (active). With `Cc1ccc(/C=C2\SC(=S)N(CCCC(=O)Nc3ccccc3C(=O)O)C2=O)cc1` the figure was 2.24 µM (active). Next, `CCn1c(/C=C/c2ccc([N+](=O)[O-])o2)nc2ccccc2c1=O`: 7.08 µM (active); `CCOC(=O)C1CCN(c2cc3c(cc2NC(=O)c2ccccc2OCC)n(C)c(=O)n3C)CC1`: 28.2 µM (active). With `O=C(N/N=C\c1cc(Cl)ccc1O)c1ccc(S(=O)(=O)N2CCCCC2)cc1` the figure was 0.708 µM (active); with `CC(C)(C)c1ccc(C(=O)N2CCCCCC2=O)cc1`, 1.78 µM (active). With `Cc1cc[n+](C(C)C(=O)c2ccc(-c3ccccc3)cc2)cc1` (stereo unspecified), the Potency was 14.1 µM (active). Next, `Cc1c(C(=O)Nc2ccc(-c3nnc4n3CCCCC4)cc2)oc2c1ccc1ccccc12`: 3.16 µM (active); `COc1ccc(/C=N/NC(=O)c2cccc([N+](=O)[O-])c2)c2ccccc12`: 3.16 µM (active); `N=c1c2c(n(Cc3ccc(Br)cc3)c3c1CCC3)CCCC2`: 1.12 µM (active). In the case of `CCOC(=O)c1c(C)oc2c(F)c(F)c(F)c(F)c2c1=O`, the Potency was 3.98 µM (active). On to `COc1ccccc1-c1ccc2c(c1)C(C)(Cc1cccc(F)c1)C(=O)N2` (stereo unspecified), for which the Potency was 28.2 µM (active).

For `CCN(CC)S(=O)(=O)c1cccc(C(=O)N/N=C(\C)c2ccc(O)cc2O)c1`, the Potency is 3.16 µM (active).

As for `NC(=S)N1OC[C@@H]2COc3ccc4ccccc4c3[C@@H]21`, the Potency is 14.1 µM (active). With `CC(=O)NC(c1ccco1)c1cc(Cl)c2cccnc2c1O` (stereo unspecified) the figure was 3.16 µM (active). Next, `CCOc1cc(/C=C2\SC(=N)N(c3nccs3)C2=O)ccc1OCCN1CCOCC1`: 14.1 µM (active); `O=C(CCCN1C(=O)/C(=C/c2ccccc2Cl)SC1=S)NNC(=O)c1ccc(Cl)cc1`: 3.55 µM (active); `CC(C)(C)c1ccc(Oc2ccc(N)cc2)cc1`: 2.24 µM (active). With `Cc1csc2ncnc(NC3CCN(Cc4ccccc4)CC3)c12` the figure was 0.794 µM (active); with `CCN(CC)c1ccc(/C=N/NC(=O)CNC(=O)C2COc3ccccc3O2)c(O)c1` (stereo unspecified), 0.251 µM (active); with `COc1ccc(Cl)cc1C(Nc1cccnc1)c1ccc2cccnc2c1O` (stereo unspecified), 12.6 µM (active). With `O=[N+]([O-])c1cc(CN2CCN(c3ccccc3)CC2)c(O)c2ncccc12`, the Potency was 3.16 µM (active). With `CCCC(NCC(O)COc1ccc(-c2ccccc2)cc1)c1ccccc1` (stereo unspecified) the figure was 25.1 µM (active). Next, `Cc1nc(-c2ccc(F)cc2)c(CC(=O)N(C)CC(=O)Nc2ccc(Cl)c(C(F)(F)F)c2)s1`: 25.1 µM (active); `CCCCCc1ccc(OCCCC[n+]2cccc(C)c2)c(CCCCC)c1`: 14.1 µM (active). With `Cn1c(SCC(=O)N/N=C/c2ccc([N+](=O)[O-])s2)nnc1-c1ccccc1` the figure was 17.8 µM (active); with `CCc1nnc(NC(=O)c2ccc(S(=O)(=O)N(C)Cc3ccccc3)cc2)o1`, 20 µM (active).

Regarding `CC(=O)c1ccc(N2CCN(CC(O)COC(c3ccccc3)c3ccccc3)CC2)cc1` (stereo unspecified), the Potency result is “inactive”. On to `CC[n+]1c(C=C2C=C(C)OC(C)=C2)sc2ccccc21`, for which the Potency was 6.31 µM (active). As to `O=C1CCCC(O)=C1C=NCc1ccccc1`, the Potency result was “inactive”. Next, `CC(=O)c1cccc(NC(=O)C2Cc3c(-c4cccc(C(C)=O)c4)ccnc3O2)c1` (stereo unspecified): “inactive”.

For the compound `O=c1cc(-c2c(F)c(F)c(F)c(F)c2F)oc2ccccc12`, the Potency was 3.55 µM (active). With `CC(C)CC(N)c1csc(NC(=O)Nc2ccccc2C(C)(C)C)n1` (stereo unspecified) the figure was 3.16 µM (active). Turning to `C[C@H]1O[C@@H](O[C@H]2[C@@H](O)C[C@H](O[C@H]3[C@@H](O)C[C@H](O[C@H]4CC[C@@]5(C)[C@H](CC[C@@H]6[C@@H]5C[C@@H](O)[C@]5(C)[C@@H](C7=CC(=O)OC7)CC[C@]65O)C4)O[C@@H]3C)O[C@@H]2C)C[C@H](O)[C@@H]1O`, the Potency is 0.282 µM (active). Next, `CN(C)CCNc1cccc2sc3ccc(O)cc3c(=O)c12`: 28.2 µM (active); `O=C(/C=C/NNC(=O)c1ccccc1)c1ccc([N+](=O)[O-])cc1`: 3.16 µM (active); `CC(C)c1ccc(S(=O)(=O)c2cc3cc(Br)ccc3oc2=O)cc1`: 25.1 µM (active). Next, `C=CCn1c(CNc2ccc(C)cc2)nnc1SCC(=O)N/N=C/c1ccc(O)cc1O`: 10 µM (active). With `CN(C)S(=O)(=O)c1ccc(-c2csc(N/N=C/c3ccco3)n2)cc1` the figure was 2.82 µM (active); with `O=C(Nc1cccc2cccnc12)c1csc(COCCO)n1`, “inactive”. Consider `CCN1CCN(c2ccc(S(=O)(=O)N3CCCCC3)cc2NC(=O)c2ccc([N+](=O)[O-])s2)CC1`, for which the Potency was 3.16 µM (active). As for `Cc1cc(C)cc(C(=O)NC(=S)Nc2ccc(-c3cc4ccccc4oc3=O)cc2)c1`, the Potency is 4.47 µM (active). With `c1ccc(-c2cccc(-c3ccccn3)n2)nc1` the figure was 0.112 µM (active). Next, `O=C(c1ccoc1)N1CCN(c2cc(-c3ccco3)nc3cc(-c4ccccc4)nn23)CC1`: 25.1 µM (active). With `COc1ccc(/C=C2\SC(=S)N(CCCC(=O)Nc3ccccn3)C2=O)cc1OC` the figure was 14.1 µM (active); with `COc1ccc(C2CC(c3ccccc3C(F)(F)F)=NN2c2ccc(S(N)(=O)=O)cc2)cc1` (stereo unspecified), 25.1 µM (active).

For `COC(=O)C1=C(C)N(Cc2ccccc2)C(=NCCc2ccccn2)N[C@H]1c1cccc(C(F)(F)F)c1`, the Potency is 3.16 µM (active). With `Clc1ccc(C[n+]2cc(-c3ccccc3)n3c2CCCCC3)c(Cl)c1` the figure was 15.8 µM (active); with `O=C(CNC(=O)c1ccccc1Br)N/N=C/c1ccccc1O`, 15.8 µM (active); with `CN(Cc1cnc2nc(N)nc(N)c2n1)c1ccc(C(=O)N[C@@H](CCC(=O)O)C(=O)O)cc1`, 0.398 µM (active).

For the compound `COc1ccc(-c2nnc(NC(=O)c3ccc(S(=O)(=O)N4COCC4(C)C)cc3)o2)cc1`, the Potency is 2.51 µM (active). Turning to `CCNc1ccc(Br)cc(C(=O)/C=C/c2ccccc2Cl)c1=O`, the Potency result is “inactive”. With `COc1cc(OC)cc(-c2cc3nc(C)c(CCC(=O)NCc4ccccc4)c(C)n3n2)c1` the figure was 4.47 µM (active); with `COc1ccc(NC(=O)c2cc(-c3cc(Cl)ccc3OC)n[nH]2)cc1OC`, 0.631 µM (active); with `COc1ccc(C(=O)NNC(=S)NC(=O)c2ccccc2)cc1`, 14.1 µM (active). In the case of `CCc1cc(C)cc(OCCNC(=O)c2cncc(Br)c2)c1`, the Potency was 25.1 µM (active). Next, `NC(Cc1ccc(Cl)cc1)c1csc(NC(=O)Nc2ccccc2-c2ccccc2)n1` (stereo unspecified): 3.16 µM (active). Next, `COc1ccc(C(=O)c2sc(Nc3ccccc3)nc2N)cc1OC`: 28.2 µM (active); `COCCCNCCCOc1ccc(Cl)cc1C(C)(C)C`: 15.8 µM (active). Next, `CCc1c2c(nc3ccc(OC(=O)N4CCC(N5CCCCC5)CC4)cc13)-c1cc3c(c(=O)n1C2)COC(=O)[C@]3(O)CC`: 0.316 µM (active); `O=C(CNC(=O)c1cccc(F)c1)N/N=C/c1cc(Br)ccc1OC(=O)/C=C/c1ccco1`: 7.94 µM (active); `O=C(N/N=C/c1ccccc1O)C1SCCCS1`: 14.1 µM (active).

As to `C=CCSc1nc2ccccc2n1C(=O)/C=C/c1ccc(OC)c(OC)c1`, the Potency was 2.82 µM (active).

As to `CSc1nc(C)cc(OCC(=O)N/N=C/c2ccccc2O)n1`, the Potency is 2 µM (active).

As to `CCOC(=O)c1c(NC(=O)/C=C/C(=O)O)sc(C)c1-c1ccc(Cl)cc1`, the Potency is 25.1 µM (active).

Turning to `O=C(Nc1ccc[n+](CC(=O)c2cccc3ccccc23)c1)c1ccccc1`, the Potency is 3.55 µM (active). As to `C/C(=N\NC(=O)c1ccc(Cl)c(Cl)c1)c1ccccn1`, the Potency is 0.178 µM (active). With `CC(=O)Nc1sc2c(c1-c1nc3ccccc3s1)CN(C(C)C)CC2` the figure was 10 µM (active); with `Cn1nccc1C(=O)N1CCCC(C(=O)c2cccc3ccccc23)C1` (stereo unspecified), “inactive”; with `O=C(CCc1ccccc1)NC(c1cccs1)c1cc(Cl)c2cccnc2c1O` (stereo unspecified), 2.24 µM (active). Next, `O=C(Nc1ccc2c(c1)CCC2)C1CCN(c2c3c(nc4ncnn24)CCC3)CC1`: 7.94 µM (active). With `C=CCOC(=O)C1=C[C@@H](c2ccc3c(c2)OCO3)C[C@@H](OCCCCO)O1`, the Potency result is “inactive”.

In the case of `Nc1ccc(Oc2ccccc2-c2ccccc2)cc1`, the Potency is 2 µM (active). As to `CCN(CC)CCNC(=O)CCc1c(C)nc2c(c(C)nn2-c2ccc(C)cc2)c1C`, the Potency is 3.16 µM (active). For `O=C(Nc1ccc(N2CCOCC2)c(Cl)c1)c1c(F)c(F)c(F)c(F)c1F`, the Potency was 1.26 µM (active). Next, `CN(C)CCNc1ccc2ncn3c4ccc(O)cc4c(=O)c1c23`: 1 µM (active).

For `Cc1ccc(C)c(NC(=O)c2ccccc2NS(=O)(=O)c2cc([N+](=O)[O-])ccc2C)c1`, the Potency was 2.51 µM (active).

With `COc1ccccc1C(=O)Nc1nc(-c2ccc(S(=O)(=O)N3CCOCC3)cc2)cs1`, the Potency was 3.98 µM (active). As to `O=C(N/N=C/c1sc(N2CCOCC2)nc1-c1ccccc1)c1ccccc1O`, the Potency was 28.2 µM (active).

For `COc1cccc(C(=O)Nc2nc(-c3ccc(S(=O)(=O)N4CCOCC4)cc3)cs2)c1`, the Potency was 1.58 µM (active). With `O=C(CSc1n[nH]c(-c2ccccn2)n1)Nc1cccc(Cl)c1` the figure was 3.55 µM (active). With `O=C(N/N=C/c1ccccc1O)C1CCCC1` the figure was 28.2 µM (active); with `CCCC(=O)NC(c1ccccc1)c1ccc2cccnc2c1O` (stereo unspecified), 2.82 µM (active).
